Where “and” joins values, the source holds several entries; their conditions need not be identical. Equal entries are not always repeated. Some structures have more than one record in an assay (separate samples or runs), and their calls can disagree. Calls of active or inactive are those of the source. The calls were made as follows: active = hit-call score of the fitted dose curve at least 0.9, where 1 is the maximum; inactive = score below 0.9.
How the values were obtained:
[1] = read-out: Thrombomodulin, THBD (gene 7056); experiment: BSK_CASM3C_Thrombomodulin: BioMAP Diversity Plus: CASM3C Assay for Thrombomodulin Biomarker Activity (AID 2283051); details: primary human coronary artery smooth muscle cells; actives raise or lower the signal;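 also: thrombomodulin protein level measured by ELISA 24 h after dosing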
[2] = read-out: Tissue Factor, F3 (gene 2152); experiment: BSK_CASM3C_TissueFactor: BioMAP Diversity Plus: CASM3C Assay for Tissue Factor Biomarker Activity (AID 2283052); details: primary human coronary artery smooth muscle cells; actives raise or lower the signal;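 also: cell surface tissue factor protein level read by ELISA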
[3] = read-out: Interferon-gamma inducible Protein 10 (IP10), CXCL10 (gene 3627); experiment: BSK_hDFCGF_IP10: BioMAP Diversity Plus: hDFCGF Assay for Interferon-gamma inducible Protein 10 (IP10) Biomarker Activity (AID 2283053); details: primary human foreskin fibroblasts; actives raise or lower the signal
Outline: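 ELISA quantification of IP-10 after a 24 h chemical exposure of human dermal foreskin fibroblast primary cultures. Both increases and decreases versus DMSO fitted.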

[4] = read-out: Urokinase-type plasminogen activator receptor (uPAR), PLAUR (gene 5329); experiment: BSK_CASM3C_uPAR: BioMAP Diversity Plus: CASM3C Assay for Urokinase-type plasminogen activator receptor (uPAR) Biomarker Activity (AID 2283054); details: primary human coronary artery smooth muscle cells; actives raise or lower the signal;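 also: cell-surface uPAR protein level quantified by ELISA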
[5] = read-out: Vascular cell adhesion molecule 1 (VCAM1), VCAM1 (gene 7412); experiment: BSK_CASM3C_VCAM1: BioMAP Diversity Plus: CASM3C Assay for Vascular cell adhesion molecule 1 (VCAM1) Biomarker Activity (AID 2283055); details: primary human coronary artery smooth muscle cells; actives raise or lower the signal;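 also: VCAM-1 protein level quantified by ELISA on the cells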
[6] = read-out: Collagen III, COL3A1 (gene 1281); experiment: BSK_hDFCGF_CollagenIII: BioMAP Diversity Plus: hDFCGF Assay for Collagen III Biomarker Activity (AID 2283056); details: primary human foreskin fibroblasts; actives raise or lower the signal
Outline: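 hDFCGF primary human dermal fibroblasts; 24 h chemical exposure; collagen III by ELISA; bidirectional curve fit vs DMSO baseline (gain or loss of signal).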

[7] = read-out: Epidermal growth factor receptor (EGFR), EGFR (gene 1956); experiment: BSK_hDFCGF_EGFR: BioMAP Diversity Plus: hDFCGF Assay for Epidermal growth factor receptor (EGFR) Biomarker Activity (AID 2283057); details: primary human foreskin fibroblasts; actives raise or lower the signal
Outline: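 EGFR levels by ELISA in human dermal fibroblast cultures, 24 h post-treatment, fitted bidirectionally versus DMSO. Parallel wells stained with sulforhodamine B to detect overt cytotoxicity.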

[8] = read-out: Interleukin-8 (IL8), CXCL8 (gene 3576); experiment: BSK_hDFCGF_IL8: BioMAP Diversity Plus: hDFCGF Assay for Interleukin-8 (IL8) Biomarker Activity (AID 2283058); details: primary human foreskin fibroblasts; actives raise or lower the signal
Outline: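 ELISA read-out of IL-8 from primary human foreskin fibroblast cultures taken 24 h after dosing; values are bidirectional fits relative to DMSO vehicle.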

[9] = BSK_hDFCGF_Proliferation: Cell Proliferation Assessment in the BioMAP Diversity Plus: hDFCGF Assay (AID 2283059); details: primary human foreskin fibroblasts;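 also: curves fitted for both rise and fall of signal versus DMSO baseline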
Outline: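 Sub-confluent human foreskin fibroblast cultures receive test chemical […]. Relative cell number is quantified by sulforhodamine B staining (0.1%, after 10% TCA fixation) at 560 nm, with bidirectional fitting referenced to DMSO.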

[10] = read-out: Macrophage colony-stimulating factor (MCSF), CSF1 (gene 1435); experiment: BSK_hDFCGF_MCSF: BioMAP Diversity Plus: hDFCGF Assay for Macrophage colony-stimulating factor (MCSF) Biomarker Activity (AID 2283060); details: primary human foreskin fibroblasts; actives raise or lower the signal
Outline: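 ELISA read-out of M-CSF in human dermal foreskin fibroblast cultures, 24 h after chemical dosing; gain or loss of signal fitted bidirectionally relative to DMSO baseline.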

[11] = BSK_hDFCGF_SRB: Viability Assessment in the BioMAP Diversity Plus: hDFCGF Assay (AID 2283061); details: primary human foreskin fibroblasts;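 also: cells exposed to compound for 24 h before the read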
Outline: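 Primary human foreskin fibroblasts; 24 h post-dose; fixed 10% TCA, stained 0.1% SRB, A560 read; total protein as overt cytotoxicity measure; curves fit bidirectionally vs DMSO control.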

[12] = read-out: TIMP metallopeptidase inhibitor 1 (TIMP1), TIMP1 (gene 7076); experiment: BSK_hDFCGF_TIMP1: BioMAP Diversity Plus: hDFCGF Assay for TIMP metallopeptidase inhibitor 1 (TIMP1) Biomarker Activity (AID 2283062); details: primary human foreskin fibroblasts; actives raise or lower the signal
Outline: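 ELISA readout of TIMP-1 from human dermal foreskin fibroblast cultures 24 h post-dosing. Curves were fitted in both directions against DMSO baseline, with SRB total-protein staining in parallel cultures as a cytotoxicity check.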

[13] = read-out: Monokine induced gamma interferon (MIG), CXCL9 (gene 4283); experiment: BSK_hDFCGF_MIG: BioMAP Diversity Plus: hDFCGF Assay for Monokine induced gamma interferon (MIG) Biomarker Activity (AID 2283063); details: primary human foreskin fibroblasts; actives raise or lower the signal
Outline: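 Fibroblasts (human foreskin, primary) dosed, 24 h, MIG by ELISA; fit bidirectional vs DMSO.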

[14] = read-out: Matrix Metallopeptidase 1 (MMP1), MMP1 (gene 4312); experiment: BSK_hDFCGF_MMP1: BioMAP Diversity Plus: hDFCGF Assay for Matrix Metallopeptidase 1 (MMP1) Biomarker Activity (AID 2283064); details: primary human foreskin fibroblasts; actives raise or lower the signal
Outline: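 MMP1 levels quantified by ELISA 24 h after dosing human dermal fibroblast cultures, with parallel SRB total-protein staining for overt cytotoxicity. Data fitted in both directions against DMSO baseline.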

[15] = read-out: Vascular cell adhesion molecule 1 (VCAM1), VCAM1 (gene 7412); experiment: BSK_hDFCGF_VCAM1: BioMAP Diversity Plus: hDFCGF Assay for Vascular cell adhesion molecule 1 (VCAM1) Biomarker Activity (AID 2283065); details: primary human foreskin fibroblasts; actives raise or lower the signal;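 as to AC50: VCAM-1 protein level quantified by ELISA after 24 h chemical exposure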
Outline: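 ELISA read-out of VCAM-1 on human skin fibroblasts, 24 h post-dose; gain or loss of signal fitted bidirectionally against DMSO baseline.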

[16] = read-out: Plasminogen activator inhibitor-1 (PAI1), SERPINE1 (gene 5054); experiment: BSK_hDFCGF_PAI1: BioMAP Diversity Plus: hDFCGF Assay for Plasminogen activator inhibitor-1 (PAI1) Biomarker Activity (AID 2283066); details: primary human foreskin fibroblasts; actives raise or lower the signal
Outline: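 PAI-1 levels in human dermal foreskin fibroblasts were quantified by ELISA 24 h after dosing, with gain or loss analysed against DMSO. Overt cytotoxicity was checked by sulforhodamine B total-protein staining in parallel cultures.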

[17] = read-out: Intercellular Adhesion Molecule 1 (ICAM1), ICAM1 (gene 3383); experiment: BSK_KF3CT_ICAM1: BioMAP Diversity Plus: KF3CT Assay for Intercellular Adhesion Molecule 1 (ICAM1) Biomarker Activity (AID 2283067); details: primary human keratinocytes with fibroblasts; actives raise or lower the signal
Outline: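 ELISA readout of ICAM-1; KF3CT human skin co-culture (keratinocytes + foreskin fibroblasts), 24 h post-dose; gain/loss fit vs DMSO baseline.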

[18] = read-out: Interferon-gamma inducible Protein 10 (IP10), CXCL10 (gene 3627); experiment: BSK_KF3CT_IP10: BioMAP Diversity Plus: KF3CT Assay for Interferon-gamma inducible Protein 10 (IP10) Biomarker Activity (AID 2283068); details: primary human keratinocytes with fibroblasts; actives raise or lower the signal
Outline: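 ELISA read-out of IP-10 after 24 h chemical dosing of human skin primary co-culture (keratinocytes, foreskin fibroblasts). Gain or loss of signal relative to DMSO, bidirectional curve fit.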

[19] = BSK_KF3CT_SRB: Viability Assessment in the BioMAP Diversity Plus: KF3CT Assay (AID 2283069); details: primary human keratinocytes with fibroblasts;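 also: read 24 h after compound addition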
Outline: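 Cytotoxicity was gauged by SRB staining (0.1% SRB, 10% TCA fixation, 560 nm) of parallel cultures at 24 h. The cells were primary human skin keratinocytes co-cultured with fibroblasts, and activity was fitted in both directions against DMSO.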

[20] = read-out: Interleukin-1 alpha (IL1a), IL1A (gene 3552); experiment: BSK_KF3CT_IL1a: BioMAP Diversity Plus: KF3CT Assay for Interleukin-1 alpha (IL1a) Biomarker Activity (AID 2283070); details: primary human keratinocytes with fibroblasts; actives raise or lower the signal
Outline: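 IL-1a was detected by ELISA 24 h after chemical treatment of a co-culture of human skin keratinocytes and foreskin fibroblasts. Gain or loss of signal was fitted against the DMSO baseline.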

Measured: AC50

CCCCC(CC)CO[N+](=O)[O-] (centres undefined)
active: [4] 3.05 µM | [5] 34.1 µM | [17] 30.9 µM | [18] 30.2 µM | [19] 36.4 µM
inactive: all other assays above

CC(=O)OC(c1ccccc1)C(Cl)(Cl)Cl (centres undefined)
active: [9] 31 µM and 25.6 µM | [13] 36.7 µM
inactive: [1] | [2] | [3] | [4] | [5] | [6] | [7] | [8] | [10] | [11] | [12] | [13] | [14] | [15] | [16] | [17] | [18] | [19] | [20]

CC(C)(C)CC(C)(C)c1ccc(O)cc1
active: [1] 33.8 µM | [2] 10 µM | [3] 9 µM | [4] 14.8 µM | [5] 12 µM | [6] 8.27 µM | [7] 20 µM | [8] 10.6 µM | [9] 8.07 µM | [10] 7.74 µM | [11] 9.59 µM | [12] 8.77 µM | [13] 9.02 µM | [14] 6.98 µM | [15] 10.8 µM | [16] 8.03 µM | [17] 11.3 µM | [18] 10.1 µM | [19] 6.93 µM | [20] 7.85 µM

CC1(C)Cc2cccc(O)c2O1
inactive: all assays above

CCN1CCC2(CC1)COc1cc3c(cc12)N(C(=O)c1ccc(-c2ccc(-c4nnc(C)o4)cc2C)cc1)CC3
active: [1] 33.7 µM | [3] 9.35 µM | [4] 31.1 µM | [5] 27.6 µM | [6] 9.42 µM | [8] 12.5 µM | [9] 5.13 µM | [10] 7.12 µM | [11] 6.07 µM | [12] 9.3 µM | [13] 11.2 µM | [14] 9.25 µM | [15] 7.34 µM | [16] 9.28 µM | [17] 28.6 µM | [18] 28.4 µM | [19] 20.8 µM | [20] 31.4 µM
inactive: [2] | [7]

O=c1[nH]c(=O)[nH]c(=O)[nH]1
inactive: all assays above

Nc1ncc([N+](=O)[O-])s1
inactive: all assays above

Oc1ccc(-c2ccccc2)cc1
active: [2] 20 µM | [20] 11.5 µM
inactive: all other assays above

CN(C)N=O
inactive: all assays above

COc1cc(-c2ccc(N)c(OC)c2)ccc1N
inactive: [1] | [2] | [3] | [4] | [5] | [6] | [7] | [8] | [10] | [11] | [12] | [13] | [14] | [15] | [16] | [17] | [18] | [19] | [20]
active: [9] 13.2 µM and 4.28 µM | [10] 9.49 µM | [14] 20 µM | [15] 19.2 µM

NC(=O)O
inactive: all assays above

O=[N+]([O-])c1ccc2c3c(cccc13)CC2
active: [9] 27.7 µM | [10] 10.6 µM
inactive: all other assays above

Source: PubChem BioAssay (EPA / NIEHS)
